PBM binding z-score data for 40 sequences are collected here from the supplement of paper PMC6555819.

The assay has as its system PPARg:RXRa IVT, anti-PPARg (NR concentration 270 nM, RXRa partner concentration 90 nM). The assay is described as follows: PBM binding z-score (relative to random genomic background probes); higher = stronger binding; sequences stand for … in GC…GCGATTGACAGCGTAGAATGAAGG
The method, boiled down: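 For binding z-scores, the reference was random background probes on custom Agilent 4×180K protein-binding microarrays. These arrays were incubated 1 h with ligand-free nuclear receptor dimers in PBS pH 7.4, 2% milk, 0.02% Triton X-100, 1 mM DTT, 0.2 mg/mL BSA and 0.4 mg/ml salmon testes DNA. Fluorescence was scanned after antibody detection of each partner (one per run) and regression-normalized.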
TGAATGAGGTTACAAGATCAGGGAACGTTGCAAA came in with a PBM binding z-score of 3.07. On to CCTCGGAGGACAGAAGGACAGAGCTGTCCGCTTT, for which the PBM binding z-score is -0.913.

The sequence ATCCAAAGGTCGTGAGGTGAGTATACAGAAAGGC displayed a PBM binding z-score of 2.92. For CCTTACGGGTGACGAGGTTATAGCACGACGAGCG the value was 2.65; for CCGACTGGGGCAAGGTTACGATAACGCACAGCCA, 3.57.

Sequence TATACAGGGTGAAAGGCCAGAGTACGAATGTCGA gave a PBM binding z-score of 3.51. In turn, CAAACTAGATCAAAGGTCAAAGTCGAGCCAACCA yielded a PBM binding z-score of 6.8. Under TCTTGTAGATCAACCAGGTTAAGAAAGCCTGAGT stands 0.996; under TTAATGAGGTTAAAGATCAGGGAACGTGGCGTCG, 4.61. For ACTCGGCGGACAAAGGTCAGAGCTACGCCAGTGA the value was 2.33. Sequence TCTATGAGTTGATTAGGGCAACCGAAACAGCGGA showed a PBM binding z-score of 1.19. For ATCTCTAGGTAACGAAGTTCAGTGAATGCCGAAC the value was 2.82; for CTCGAAAGGTCGGTTGAGTTGAGTATACGGATAA, 0.513; for ACTATTAGTTGATTTAGGGCAACCGATACGACGC, 2.39. For AGAATGAGGTTATTGAGATCAGGGAATTGCGGTC the value was 2.93. Take ATCTCTAGGTAAGACTCAGTTCAGTGAAGAACGC: the PBM binding z-score is 0.996.

CCTATTAGTTGACCATACGGGCAACCGAAGCTCG: the PBM binding z-score amounted to 0.329. For TTACCAAGGTGAAAGGTCCTTGATGCACGCCTTG the value was 4.34. For CCTAGTTGGTCCAGGTCACACACGCTATAGGTAC the value was 2.28. Under CCTCGGAGGACAGGAGGTCAGAGCTGTCCGCTTT stands 0.452; under GTACCAAGGTGAATAGATCGTTGATGAGTAGGCG, 1.74; under CCTACTGGGCCACGAAAGGTCGTTGATTCAGTGA, 5.18. CAAACTGGGTCACCGGAAGGTCAAAGTCCGCATG: the PBM binding z-score was found to be 8.83. For TCTCGGAGGACACGCAGGTCAGAGCTTTCCAGAG the value was 0.776; for CCGAGTAGGTTATCGGGCATTCAGGCAACGGTGA, 2.72. For TCTTGTAGGTCAACAGGAGGTTAAGAAAGATCGA the value was 8.17.

On to TGAATTAGGTTAAAGATCAGGGAACGTGGCGTCG, for which the PBM binding z-score was 5.63. For ATTCAAAGTTCATCTAGGTAACGTAAGATATGCT the value was 2.97; for TAGCCTAGGTGATGCGGGCCAGTATAGTGTCGGC, 0.433.

For the sequence TAGCCTAGGTCCTGGGCCAGTATACCACGCGAAC, the PBM binding z-score is -0.0166. In turn, CCTATTAGTTGACCATAAGGGCAAGCGAAGCTCG yielded a PBM binding z-score of 0.158. The sequence GGAACGCGGGCAAGTTGATAGCAGAGTTTGATGG showed a PBM binding z-score of -0.448.

As for TCATATAGGTAATACAGGTGAATGTCGGCATCTA, the PBM binding z-score worked out at 3.5. Under ATCGAAAGGTCGACGAGGTGAGTTTACACCGTTT stands 2. For the sequence ATATGTAGGTTATCGGGTCATTCAGTTTGCGCAT, the PBM binding z-score worked out at 7.99.

Turning to ACAGACAGGTGAGTGAAGGTAACGCAGCTGGACG, the PBM binding z-score stood at 1.04.

In turn, CGTCCAAGGTCAGCAGATCAGTGAAAGCGACGTG returned a PBM binding z-score of 2.66. AGAATGAGGTTACCAAAGATCCGGGAAACGCTTG came in with a PBM binding z-score of 3.61. For AGAACGAGGGCAATGAGTTGCTAGCACGGGTGGC the value was 2.38.

The sequence CAAACTAGGTCAAAGGTAAAAGTCGAGCCAACCA yielded a PBM binding z-score of 9.08.
